Several values for one entry are separate records, joined by “and”; a condition that tells them apart may be missing. Equal values may be shown once. Out of some 5,500 compounds screened, about 2,000 (36%) were called active. About 18% were inconclusive and are not listed. Cut-off read from the data, not from the text of the source: active = normalized growth mostly below about 0.91 (no sharp cut-off); inconclusive = no clear call, values can overlap the other calls; inactive = mostly above about 0.92. This is one part of the list.
Assay: chemical genetic growth profiling, strain panel (AID 1159580);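 note: tested at 20 µM; growth read once vehicle control cultures reached saturation at 30 °C; 1 = growth at the plate median or of vehicle wells; lower values mean less growth of the strain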
Conditions: S. cerevisiae deletion strains, growth OD

Measured: normalized growth

CCCCN(CCCC)CCCOC(=O)c1ccc(N)cc1
inactive: locus YAL013W, strain DEP1, active compounds read low 1 | locus YAL021C, strain ccr4, active compounds read low 0.992 | locus YAL026C, strain drs2, active compounds read low 0.991 | locus YAL030W, strain snc1, active compounds read low 0.996 | locus YBL061C, strain skt5, active compounds read low 0.986 | locus YBR009C, strain hhf1, active compounds read low 0.998 | locus YBR021W, strain FUR4, active compounds read low 1.07 | locus YBR023C, strain chs3, active compounds read low 0.99 | locus YBR171W, strain sec66, active compounds read low 0.986 | locus YBR229C, strain ROT2, active compounds read low 0.998 | locus YBR231C, strain swc5, active compounds read low 1 | locus YBR279W, strain paf1, active compounds read low 0.994 | locus YCL011C, strain gbp2, active compounds read low 0.985 | locus YCL016C, strain dcc1, active compounds read low 0.99 | locus YCL029C, strain bik1, active compounds read low 0.982 | locus YCL061C, strain MRC1, active compounds read low 0.987 | locus YCL069W, strain vba3, active compounds read low 0.991 | locus YCR088W, strain abp1, active compounds read low 0.985 | locus YDL005C, strain med2, active compounds read low 0.994 | locus YDL035C, strain GPR1, active compounds read low 0.998 | locus YDL040C, strain nat1, active compounds read low 0.99 | locus YDL074C, strain BRE1, active compounds read low 0.977 | locus YDL101C, strain DUN1, active compounds read low 0.979 | locus YDL134C, strain PPH21, active compounds read low 1 | locus YDL185W, strain tfp1, active compounds read low 0.968 | locus YDL192W, strain arf1, active compounds read low 0.994 | locus YDR001C, strain nth1, active compounds read low 0.992 | locus YDR069C, strain doa4, active compounds read low 0.99 | locus YDR101C, strain arx1, active compounds read low 0.986 | locus YDR137W, strain rgp1, active compounds read low 0.879 | locus YDR150W, strain NUM1, active compounds read low 0.995 | locus YDR159W, strain sac3, active compounds read low 0.989 | locus YDR162C, strain NBP2, active compounds read low 0.984 | locus YDR195W, strain ref2 0.99 | locus YDR297W, strain sur2, active compounds read low 0.993 | locus YDR318W, strain mcm21, active compounds read low 0.992 | locus YDR334W, strain swr1, active compounds read low 0.983 | locus YDR335W, strain msn5, active compounds read low 0.989 | locus YDR388W, active compounds read low 0.989 | locus YDR392W, strain spt3, active compounds read low 0.983 | locus YDR502C, strain sam2, active compounds read low 1.01 | locus YEL003W, strain gim4, active compounds read low 0.986 | locus YEL037C, strain rad23, active compounds read low 0.991 | locus YEL061C, strain CIN8 (second series), active compounds read low 0.981 | locus YEL061C, strain CIN8, active compounds read low 0.998 | locus YER015W, strain faa2, active compounds read low 0.991 | locus YER016W, strain bim1, active compounds read low 0.991 | locus YER110C, active compounds read low 0.989 | locus YER111C, strain swi4, active compounds read low 1 | locus YER155C, strain BEM2 (second series), active compounds read low 0.984 | locus YER155C, strain BEM2, active compounds read low 1 | locus YER167W, strain BCK2, active compounds read low 0.995 | locus YFR010W, strain ubp6, active compounds read low 0.99 | locus YGL078C, strain dbp3, active compounds read low 0.992 | locus YGL086W, strain mad1, active compounds read low 0.994 | locus YGL167C, strain pmr1, active compounds read low 0.991 | locus YGL173C, strain kem1, active compounds read low 0.983 | locus YGL227W, strain vid30, active compounds read low 0.983 | locus YGL240W, strain doc1, active compounds read low 1 | locus YGL248W, strain PDE1, active compounds read low 1 | locus YGL253W, strain hxk2, active compounds read low 0.991 | locus YGR078C, strain PAC10, active compounds read low 0.97 | locus YGR135W, strain pre9, active compounds read low 0.994 | locus YGR229C, strain SMI1, active compounds read low 0.961 | locus YGR252W, strain gcn5, active compounds read low 1.16 | locus YHR013C, strain ard1, active compounds read low 0.961 | locus YHR027C, strain rpn1, active compounds read low 0.991 | locus YHR030C, strain SLT2, active compounds read low 0.965 | locus YHR079C, strain IRE1 (second series), active compounds read low 0.977 | locus YHR079C, strain IRE1, active compounds read low 0.973 | locus YHR094C, strain hxt1, active compounds read low 0.985 | locus YHR129C, strain ARP1, active compounds read low 0.989 | locus YHR142W, strain chs7, active compounds read low 0.992 | locus YHR200W, strain rpn10, active compounds read low 0.996 | locus YIL066C, strain RNR3, active compounds read low 0.991 | locus YIL073C, strain SPO22, active compounds read low 0.937 | locus YIL125W, strain kgd1, active compounds read low 0.987 | locus YIR030C, strain dcg1, active compounds read low 0.997 | locus YJL092W, strain hpr5, active compounds read low 0.986 | locus YJL095W, strain BCK1 (second series), active compounds read low 0.993 | locus YJL095W, strain BCK1, active compounds read low 0.967 and 0.982 | locus YJL115W, strain asf1, active compounds read low 0.993 | locus YJL129C, strain trk1, active compounds read low 1 | locus YJL134W, strain LCB3, active compounds read low 0.993 | locus YJL154C, strain vps35, active compounds read low 0.987 | locus YJL164C, strain tpk1, active compounds read low 0.964 | locus YJL166W, strain qcr8, active compounds read low 0.996 | locus YJL168C, strain set2, active compounds read low 0.988 | locus YJL187C, strain SWE1 (second series), active compounds read low 0.962 | locus YJL187C, strain SWE1, active compounds read low 0.992 | locus YJR043C, strain POL32, active compounds read low 0.993 | locus YJR066W, strain TOR1, active compounds read low 0.95
